# Hits are enriched below; roughly 3.4% of the tested compounds scored in any of these assays.
# GoLoco inh red: inhibitors of human Gai1-RGS12 GoLoco interaction (red fluorophore); P63096; Gai1:RGS12 GoLoco peptide FP, rhodamine, 10 min; Potency, µM (highest dose often 61.6 µM), without a hit: top-dose activity, negative = inhibition, most hits filed as inhibitors; 0.44% of 230,000 active; active = well fitted inhibition curve with a large enough effect, not every such curve was filed as active; inactive = no such curve, though single readings can be large or run the other way; also: nearly all actives have a fitted effect of over 30% in size
# KDM4E inh: blocks human JMJD2E demethylase activity; JMJD2E catalytic domain, FDH-coupled NADH fluorescence (FDH is formaldehyde dehydrogenase); Potency, µM (highest dose often 57.1 µM), inactives show at the highest dose activity change, negative = inhibition, hits mostly inhibitors; B2RXH2; AID 2147; 1.6% of 230,000 active; active = well fitted inhibition curve with a large enough effect, not every such curve was filed as active; inconclusive = small, poorly fitted or top-dose-only effect, or another doubt; inactive = no such curve, though single readings can be large or run the other way;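 also: 0% = wells with enzyme and -100% = buffer wells without enzyme; nearly all actives have a fitted effect of over 50% in size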
# Target sequence (B2RXH2 1-337 limits assumed): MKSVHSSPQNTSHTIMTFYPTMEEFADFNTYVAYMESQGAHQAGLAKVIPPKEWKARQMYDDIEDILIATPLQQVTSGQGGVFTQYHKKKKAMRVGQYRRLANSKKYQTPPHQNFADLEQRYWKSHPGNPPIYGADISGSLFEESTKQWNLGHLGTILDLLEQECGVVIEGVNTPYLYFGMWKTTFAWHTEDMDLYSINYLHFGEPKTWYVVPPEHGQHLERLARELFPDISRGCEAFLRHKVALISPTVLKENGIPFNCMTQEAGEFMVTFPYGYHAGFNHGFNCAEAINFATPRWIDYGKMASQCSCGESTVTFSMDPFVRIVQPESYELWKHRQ
# Tau fluor counter: counter-screen for tau fibril formation inhibitors. tau K18 P301L Alexa594 fluorescence, heparin fibrillization. Potency, µM (top dose mostly 57.7 µM), for inactives: top-dose activity change, negative = decrease. 0.93% of 280,000 active. AID 1463; also: nearly all actives have a fitted effect of over 55% in size
#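 Human tau K18 P301L (15 uM unlabeled, 0.24 uM Alexa 594-labeled) in 100 mM sodium acetate pH 7 with 20 uM heparin, 6 hr at 37 C. ThT 30 uM added, 1 hr ambient; Alexa 594 FP and total fluorescence read at 555/632 nm.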
# Tau ThT inhib: tau fibrillization inhibition (ThT binding). P10636. 2.1% of 270,000 active. Potency, µM (series often up to 57.4 µM), for the others: at the highest dose activity, negative = inhibition, usual class: inhibitors. recombinant tau K18 P301L, heparin-induced fibrillization, ThT fluorescence. AID 1460; also: nearly all actives have a fitted effect of over 55% in size
# Target sequence (P10636 561-689 P618L limits assumed): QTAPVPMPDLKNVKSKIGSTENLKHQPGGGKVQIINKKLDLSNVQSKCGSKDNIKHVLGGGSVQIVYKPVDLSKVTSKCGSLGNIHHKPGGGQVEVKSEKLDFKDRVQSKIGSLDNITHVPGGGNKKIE
#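 Fibril formation assay: tau K18 P301L at 15 uM with trace Alexa 594 label, heparin inducer 20 uM, pH 7 sodium acetate buffer, 37 C for 6 hr; endpoint ThT signal.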
# Tau fibril FP: inhibitors of human tau fibril formation. K18 P301L tau heparin fibrillization, Alexa594 FP, 6 h. Potency, µM (top dose mostly 57.7 µM), for inactives: top-dose activity, negative = inhibition, most hits filed as inhibitors. 0.39% of 280,000 active. AID 1468; also: nearly all actives have a fitted effect of over 55% in size
#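 K18 P301L tau (15 uM unlabeled/0.24 uM Alexa 594-labeled, final) + compound + heparin 20 uM final; 100 mM NaOAc pH 7; 6 hr 37 C; ThT 30 uM final added, 1 hr RT; FP ex 555/em 632 nm.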
# Starred values were filed as active, the others as inactive; ? = inconclusive; / = not tested or not shown; ! = not confirmed by another sample; [ ] = another dose, or the depositor's remark. Unless noted, calls follow the shape of the dose curve; as a rule, active = well fitted curve in the direction sought with a large enough effect; inconclusive = small, poorly fitted or top-dose-only effect, or another doubt; inactive = no such curve, though single readings can be large; an effect the other way counts as inactive or inconclusive. Unless noted, % is scaled to controls: 0 for no effect and ±100 for the full control effect; potency is read from the fitted curve at half-maximal effect.
SMILES,GoLoco inh red,KDM4E inh,Tau fluor counter,Tau ThT inhib,Tau fibril FP
O=C(Nc1cccc(Cl)c1)c1c(NC(=O)C(F)(F)F)sc2c1CCCC2,/,/,?,10µM*,?
Cc1cc(CNC(=O)COc2ccccc2)c2ccccc2n1,12%,3%,3%,5%,7%
COc1cccc(NC(=O)CSC2=Nc3ccccc3C3=NC(CCC(=O)NC4CCCCC4)C(=O)N23)c1 (centres undefined),/,/,-6%,7%,-4%
COc1ccc(-c2nc(SCC(=O)Nc3ccc4c(c3)OCCO4)c(-c3ccc(F)cc3)[nH]2)cc1OC,/,/,6.3µM*[quencher],-12%,5%
O=C(Nc1ccccc1)Nc1nc(-c2ccccc2)cs1,-2%,-2%,-27%,6%,?
N#CCCN1CCCc2cc(N=Nc3ccc(C(F)(F)F)cc3)ccc21,8%,-10%,8.9µM*[quencher],3.5µM*,?
Cc1ccc(NC(=O)CSc2nnc(-c3ccco3)c(-c3ccco3)n2)cc1,11%,?,?,7.9µM*,?
COc1ccc(/C=C/C(=O)Nc2ccc(Cl)c(Cl)c2)cc1OC,/,/,10µM*[quencher],?,14µM*
COc1ccc(C(=O)C(C)Oc2cccc(NC(=O)c3cccc([N+](=O)[O-])c3)c2)cc1 (centres undefined),9%,7%,3.5µM*[quencher],-11%,-3%
Cc1c(CC(=O)NCCc2ccccc2F)c(=O)oc2cc(O)c(Cl)cc12,/,/,-10%,-8%,-1%
Fc1cccc(CSc2nc(NCCc3ccccc3)c3ccccc3n2)c1,/,/,-27%,?,2%
O=C(Cn1c(-c2ccccc2)noc1=O)Nc1ccc(N2CCCCCC2)cc1,-19%,-9%,14µM*[quencher],-14%,?
CCCC(=O)N1CCc2cc(OC)c(OC)cc2C1COc1ccc2c(C)cc(=O)oc2c1 (centres undefined),/,/,-6%,-13%,1%
CCOC(=O)c1cnc(SC2CC(=O)N(c3ccccc3)C2=O)nc1N (centres undefined),7%,0%,-8%,-19%,-6%
COc1ccc(C(=O)Nc2ccc(OCC(F)(F)C(F)F)c(C(F)(F)F)c2)cc1OC,-10%,?,?,1%,22µM*
O=S(=O)(Nc1cc(Sc2cccc3cccnc23)c(O)c2ccccc12)c1ccc(F)cc1,-6%,28µM*,14µM*[quencher],13µM*,28µM*
COc1ccc(CNC(=O)CSc2ncc3c(n2)-c2ccc(Cl)cc2N(Cc2ccc(F)cc2)S3(=O)=O)cc1OC,/,/,-23%,13%,-17%
O=C(Oc1cccc2c(O)cccc12)c1ccccc1,5%,-6%,13µM*[quencher],?,11%
CC(C)C(=O)N(c1ccc2oc(=O)sc2c1)S(=O)(=O)c1cccs1,-7%,-2%,-23%,?,?
Cc1cccc(Nc2nc(N)c([N+](=O)[O-])c(NCCO)n2)c1,-1%,2%,4%,?,15%
COc1ccc(Br)cc1C1CC(=O)N2CN(C)CSC2=C1C#N (centres undefined),-11%,-4%,-15%,?,?
CC(=O)Nc1ccc(/C=C(\C#N)C(=O)NCc2ccccc2)cc1,36%,-6%,-5%,-5%,4%
CC1=NN(C(N)=S)C(=O)C1N=Nc1ccc(C)cc1C (centres undefined),7%,3%,?,3.2µM*,1%
CCN(CC)S(=O)(=O)c1ccc(C(=O)NCCSc2c(-c3ccccc3)[nH]c3ccccc23)cc1,/,/,4.5µM*[quencher],-10%,-8%
CCc1nnc(SCc2cc(C)ccc2C)c2cc3sc(C)cc3n12,/,/,-4%,-10%,4%
SMILES,GoLoco inh red,KDM4E inh,Tau fluor counter,Tau ThT inhib,Tau fibril FP
O=Cc1ccc(-n2cncn2)cc1,4%,7.1µM*,-2%,-8%,0%
COc1cc(Nc2nc(SCc3ccccc3F)nc3ccccc23)cc(OC)c1,/,/,?,?,7.1µM*
Cc1ccc2scc(N3CCc4ccccc4C3)c(=O)c2c1,/,/,?,7.1µM*,?
O=C(N/N=C\c1ccc(-c2ccccc2[N+](=O)[O-])o1)C1COc2cc3ccccc3cc2O1 (centres undefined),14%,-7%,?,11µM*,?
O=C1OC(NC(=O)c2ccccc2)C(n2cc(CO)nn2)=C1Cl (centres undefined),-17%,-13%,-23%,7.1µM*,?
COc1ccc(CCNC(=O)c2ccc3c(c2)N(Cc2c(F)cccc2Cl)C(=O)CS3)cc1OC,/,/,-13%,-5%,6%
COc1ccc(-c2cc(C(F)(F)F)c3c(=O)n(-c4ccccc4)[nH]c3n2)cc1,2%,10%,?,8.9µM*,8%
CCOC(=O)c1c(N)sc(=S)c2c1CCC2,12%,?,?,25µM*,?
O=C(/C=C/c1ccc([N+](=O)[O-])cc1)Nc1ncc([N+](=O)[O-])s1,-4%,4%,?,3.5µM*,10%
CCc1cccc(C)c1NC(=O)c1cc2ccccc2o1,/,/,-7%,-1%,-4%
Cc1ccc(-n2ncc(C(=O)NCCCN3CCc4ccccc4C3)c2C2CCN(C(=O)OC(C)(C)C)CC2)cc1C,/,/,-5%,-15%,5%
O=C1/C(=C/c2ccc(O)cc2)SC(=S)N1CC1CCCO1 (centres undefined),217%,-7%,13µM*[quencher],10µM*,?
Cc1[nH]c2ccccc2c1C(c1ccccc1)c1ccc(Cl)s1 (centres undefined),/,/,7.1µM*[quencher],?,?
O=C1C(c2ccc(F)cc2)N(C2CCCCC2)C(=O)CN1C1CCCC1 (centres undefined),10%,4%,-9%,-4%,-1%
Cc1ccc(CNc2nc(-c3cccs3)nc3ccccc23)cc1,-5%,?,?,-14%,40µM*
Oc1ccc(Cl)cc1C1=NNC(c2cccs2)C1 (centres undefined),138%,?,?,?,-13%
Cc1cc(C)cc(N2C(=O)CSC23C(=O)N(Cc2c(F)cccc2Cl)c2ccccc23)c1 (centres undefined),/,/,-10%,-4%,-7%
CCCCCCC(=O)Nc1nc(C)c(-c2csc(Nc3cc(OC)ccc3OC)n2)s1,0%,-21%,?,?,?
COc1ccc(OC)c(-c2c3cc(O)c(=O)cc-3oc3cc(O)c(O)cc23)c1,10µM*,11µM*,?,3.2µM*,16µM*
CCc1nnc(SCc2ccc(F)cc2Cl)c2cc3sc(C)cc3n12,/,/,-3%,-13%,0%
COc1cc(CNc2ccc(N3CCOCC3)cc2)cc(Br)c1OC,-15%,-12%,-18%,?,1%
Oc1c(C(c2ccccc2Cl)N2CCCC2)sc2nc(-c3ccco3)nn12 (centres undefined),/,/,2%,-2%,0%
CC1CCC(C(C)C)C(OCC[N+](C)(C)C)C1 (centres undefined),4µM*,3%,7%,4%,0%
Cc1ccc(S(=O)(=O)N2CCc3cc(C(=O)Nc4c(C)cccc4C(C)C)ccc32)cc1,/,/,-2%,1%,-1%
Cc1ccc(C(=O)N2CCc3cc(CNS(=O)(=O)c4ccc(Cl)s4)ccc32)cc1,/,/,-9%,2%,-9%
Oc1ccc(N=Nc2n[nH]c(-c3ccccc3)n2)cc1,3%,-2%,-27%,2.5µM*,-5%

# Assay outcomes: PubChem, National Center for Advancing Translational Sciences (NCATS)
